# Records with an inconclusive call do not appear. Where a call stands in place of a potency, no number is given. Active and inactive are the calls of the source. Calls come from the whole dose curve.
# Molecular target: Tyrosine-protein kinase ABL1 (Homo sapiens) (UniProt P00519)
# Assay: ABL1 kinase (ABL1-N-HiBiT) SDR gain of signal screen
# Text: National Center for Advancing Translational Sciences (NCATS),
# National Institute of Health (NIH), Maryland
# Discovery and optimization of novel protein-binding ligands underlies many of the methods and applications of biology, drug discovery, clinical diagnostics, and environmental toxicology. Assays for detecting the interaction of, for example, a molecule with a macromolecular target also referred to here as the target of interest (TOI) is dependent on a compatible output technology. Depending on the nature and knowledge surrounding the TOI, whether a receptor, enzyme, regulatory subunit or scaffold, or a sequence-defined nucleic acid folded into a complex tertiary structure, assay strategies can vary widely.
# Here we exploit ligand-biased changes in the structural dynamics of the target protein to control reporter alpha complementation allowing a non-competitive, non-functional, non-separation measure of ligand-target interaction.
# Secondly, we show the specificity and sensitivity of the SDR for the Abelson tyrosine kinase (ABL1) compared to the serine/threonine protein kinase A, using an enriched chemical library of 128 compounds selected, in part, for activity annotated with ABL1 kinase activity using the Pharos database (3).
# (1) A. S. Dixon et al., NanoLuc Complementation Reporter Optimized for Accurate Measurement of Protein Interactions in Cells. ACS Chem Biol 11, 400-408 (2016).
# Chemistry & Biology, 19, 1060 - 1072 (2012).
# (3) K. J. Kelleher et al., Pharos 2023: an integrated resource for the understudied human proteome. Nucleic Acids Res 51, D1405-D1416 (2023).
# PROTOCOL TABLE (as described by Inglese J, Shamu CE and Guy RK. 2007)
# SEQUENCE No. (e.g., 1, 2, 3, etc.); […] (e.g., C. elegans, Compounds, Incubation, Read, etc.); VALUE and DESCRIPTION.
# 1. Reagent. Dispense 4 uL ABL1-N-HiBiT enzyme per well at a final enzyme concentration of 10 nM in buffer without ATP (SDR assay) into columns 2-48 of four replicate Greiner 1536-well white, solid bottom high base, medium plates per assay. Dispense respective buffer without enzyme at 4 uL/well in column 1 of assay plates using BioRaptr 2.
# 2. Compounds. Library compounds added at 23 nL/well by pin transfer. DMSO neutral control and imatinib positive control added at 25 nL/well, transfer by Mosquito dispenser.
# 3. Incubation. Incubate enzyme and compounds at room temperature for 30 min, protected from light.
# 4. Reagent. (SDR assay) Add 3 uL/well of Nano-Glo HiBiT reagent (Promega) to assay plates with or without ATP.
# 5. Incubation. (SDR assay) Incubate enzyme solution and HiBiT reagent at room temperature for 10 min, protect from light.
# 6. Detector. (SDR assay) Luminescence measured using CCD-based camera (ViewLux) with settings as follows: Exposure, 1 sec; Gain, High; Speed, Slow; Binning, 2X.
# Inglese J, Shamu CE and Guy RK, Reporting data from high throughput screening of small molecule libraries, Nature Chemical Biology, 2007, 3(8): 438-441. doi.org/10.1038/nchembio0807-438.
# Sequence of Tyrosine-protein kinase ABL1 (Homo sapiens) (P00519 whole entry, looked up): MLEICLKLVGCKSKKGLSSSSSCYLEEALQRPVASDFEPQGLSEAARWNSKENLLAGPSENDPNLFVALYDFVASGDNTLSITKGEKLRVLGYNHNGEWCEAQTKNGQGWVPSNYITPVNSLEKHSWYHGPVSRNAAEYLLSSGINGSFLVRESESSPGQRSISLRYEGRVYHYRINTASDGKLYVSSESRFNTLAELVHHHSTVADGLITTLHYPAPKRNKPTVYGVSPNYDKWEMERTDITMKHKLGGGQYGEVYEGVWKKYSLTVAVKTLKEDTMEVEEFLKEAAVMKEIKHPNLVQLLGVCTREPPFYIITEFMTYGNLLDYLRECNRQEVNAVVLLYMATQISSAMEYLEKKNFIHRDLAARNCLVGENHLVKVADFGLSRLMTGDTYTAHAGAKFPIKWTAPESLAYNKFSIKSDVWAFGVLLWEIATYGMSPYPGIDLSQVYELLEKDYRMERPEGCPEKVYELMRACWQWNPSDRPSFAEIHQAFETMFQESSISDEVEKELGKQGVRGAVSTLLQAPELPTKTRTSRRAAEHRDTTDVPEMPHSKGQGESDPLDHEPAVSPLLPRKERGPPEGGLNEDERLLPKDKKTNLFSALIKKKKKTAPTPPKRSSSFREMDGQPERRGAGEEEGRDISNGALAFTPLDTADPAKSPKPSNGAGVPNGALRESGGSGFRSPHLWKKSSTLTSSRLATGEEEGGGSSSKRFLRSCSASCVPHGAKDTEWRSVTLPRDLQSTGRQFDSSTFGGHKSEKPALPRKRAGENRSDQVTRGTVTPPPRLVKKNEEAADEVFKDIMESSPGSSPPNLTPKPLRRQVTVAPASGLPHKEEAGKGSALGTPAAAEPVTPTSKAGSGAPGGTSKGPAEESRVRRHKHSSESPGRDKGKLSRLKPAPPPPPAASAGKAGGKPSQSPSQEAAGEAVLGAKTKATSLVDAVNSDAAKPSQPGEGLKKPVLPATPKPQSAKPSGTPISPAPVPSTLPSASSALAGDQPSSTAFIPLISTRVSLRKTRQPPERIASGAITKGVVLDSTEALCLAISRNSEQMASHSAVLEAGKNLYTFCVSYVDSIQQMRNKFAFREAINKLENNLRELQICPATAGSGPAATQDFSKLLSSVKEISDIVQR
row,Structure (SMILES),Potency
1,N#Cc1cn([C@@H]2O[C@H](CO)[C@H](O)[C@@H]2O)c2ncnc(N)c12,6.05 µM (active)
2,O=[N+]([O-])O[C@H]1CO[C@H]2[C@@H]1OC[C@H]2O[N+](=O)[O-],inactive
3,CCNC(=O)C[C@@H]1N=C(c2ccc(Cl)cc2)c2cc(OC)ccc2-n2c(C)nnc21,inactive
4,Cc1[nH]nc2ccc(-c3cncc(OC[C@@H](N)Cc4c[nH]c5ccccc45)c3)cc12,inactive
5,O=C(NCCCNc1nc(Nc2ccc(N3CCOCC3)cc2)ncc1C1CC1)C1CCC1,inactive
6,C/C(O)=C(\C#N)C(=O)Nc1cc(Br)ccc1Br,inactive

# From PubChem BioAssay AID1963315 (National Center for Advancing Translational Sciences (NCATS), 2024)
